# Test system: Lefty1
# Assay: Lefty1 protein binding to printed compounds – biochemical, small-molecule microarray, 635/667 nm fluorescence, primary screen (AID 1139)
# Conditions: fluorescence 635/667, higher = more signal
row,Compound,composite z-score
1,CC#CC(=O)Oc1ccccc1C=CC(=O)OCC,0.51
2,CC(C)CNC(=O)[C@@]1(Cc2ccccc2I)c2ccccc2C(=O)N(C2CCCCC2)[C@H]1c1ccc(CO)cc1,-0.104
3,O=C(c1ccccc1)N1C(=O)[C@]2(COC(c3ccc(OCCCO)cc3)=N2)Cc2ccccc21,0.443
4,CC(C)(C)OC(=O)CC[C@]1(C(=O)N2CCOCC2)N=C(c2ccc(OCCCO)cc2)O[C@H]1c1ccccc1N=[N+]=[N-],0.146
5,COCCOC(=O)N1C(=O)[C@@]2(c3cc(C#CCC(C(=O)OC)C(=O)OC)ccc31)[C@H](c1ccccc1OCCO)N1[C@H](c3ccccc3)[C@H](c3ccccc3)OC(=O)[C@H]1[C@@H]2C(=O)NC[C@H](O)c1ccccc1,1.41
6,COCCCNC(=O)[C@]1(CCC(=O)OC(C)(C)C)N=C(c2ccc(OCCCO)cc2)O[C@@H]1c1ccccc1CN=[N+]=[N-],0.19
7,CCOC(=O)C1=C[C@@H](C(C)(C)C)N(S(=O)(=O)c2ccc(C)cc2)[C@H]1c1ccc(F)cc1,0.96
8,COc1cc(NN2C(C(O)c3ccco3)C=CC3C(=O)N(c4ccccc4)C(=O)C32)cc(OC)c1OC (configuration not stated),0.199
9,CCC(CC)C(O)C1C=CC2C(=O)NC(=O)C2N1Nc1ccc(Cl)cc1Cl (configuration not stated),0.359
10,CCCC[C@H]1OB(O)C[C@H]2C1=C(COC)Cn1c(=O)n(-c3ccccc3)c(=O)n12,0.63
11,C=C(COC)/C(=C/C[C@@H](OC(C)=O)c1ccc(OCCO)cc1)c1cnc2ccccc2c1,1.29
12,CN(C)C(=O)[C@@]1(CCS(=O)(=O)c2ccccc2)COC(c2ccc(OCCCO)cc2)=N1,-0.589
